SENP8 block-1: inhibitors of human SENP8 protease | recombinant SENP8, Nedd8 substrate fluorescence | inhibition, % at 20 µM | 360,000 compounds, 0.64% hits; in the data active = inhibition mostly above about 40%, no sharp cut-off; inactive = mostly below about 27%
Target sequence (Q96LD8 whole entry, looked up): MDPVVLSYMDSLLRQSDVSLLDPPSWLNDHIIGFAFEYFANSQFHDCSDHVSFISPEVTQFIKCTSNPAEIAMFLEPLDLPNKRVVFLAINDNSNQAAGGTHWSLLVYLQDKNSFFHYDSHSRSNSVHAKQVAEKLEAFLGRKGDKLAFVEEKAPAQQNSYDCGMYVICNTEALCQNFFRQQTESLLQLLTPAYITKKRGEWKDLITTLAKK
C8 TRAIL sens: sensitizes caspase-8 expressing cells to TRAIL; NB7+C8 cells + TRAIL, ATPlite viability luminescence; inhibition (viability loss, TRAIL sensitization), % at 10 µM; 360,000 compounds, 1% hits; AID 624354;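 active = compounds causing at least 50% loss of cell viability in the single-dose screen, relative to plate controls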
SENP8 block-2: blocks the human protease SENP8; purified SENP8, Z-RLRGG-aminoluciferin cleavage, luminescence; inhibition, % at 10 µM; 330,000 compounds, 1.2% hits; in the data active = inhibition above about 50%
PPC-1+TRAIL kill: PPC-1 cancer cell killing with TRAIL present | 220,000 compounds, 0.41% hits | PPC-1 cells + TRAIL, ATPLite viability luminescence | AID 1443 | cell killing (% activity), % at 4 µM or 5 µM;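 active = cell killing above 50% in the first pass at 4 µM, then a duplicate retest at 5 µM averaging 50% or more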;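 also: plate controls were cells with TRAIL plus DMSO for no effect and medium-only wells lacking cells for full effect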
SENP7 inh: blocks the human protease SENP7. recombinant SENP7, Z-RLRGG-aminoluciferin luminescence, 40 min. AID 434973. inhibition, % at 5 µM. Q9BQF6. 330,000 compounds, 1.5% hits;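 active = inhibition above about 50% at the single test dose, limit read from the data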;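 also: plate controls were DMSO with enzyme for no effect and no enzyme buffer wells for full effect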
Target sequence (Q9BQF6 706-1050 limits assumed): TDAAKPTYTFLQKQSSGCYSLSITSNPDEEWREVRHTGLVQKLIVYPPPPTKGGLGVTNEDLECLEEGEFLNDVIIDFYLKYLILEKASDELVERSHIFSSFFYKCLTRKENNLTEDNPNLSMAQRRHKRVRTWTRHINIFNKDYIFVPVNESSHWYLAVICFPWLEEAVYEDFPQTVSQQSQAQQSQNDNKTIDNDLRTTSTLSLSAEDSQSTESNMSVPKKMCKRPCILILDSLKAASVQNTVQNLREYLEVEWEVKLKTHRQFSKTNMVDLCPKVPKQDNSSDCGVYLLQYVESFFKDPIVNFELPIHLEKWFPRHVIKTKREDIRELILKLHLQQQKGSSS
SENP6 inh: SENP6 protease inhibition | Q9GZR1 | Recombinant SENP6 catalytic domain, aminoluciferin luminescence | inhibition, % at 10 µM | 330,000 compounds, 1.8% hits | AID 2599;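 active = inhibition above about 50% at the single tested dose, limit read from the data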;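 also: plate controls were DMSO wells with enzyme for no effect and DMSO wells lacking enzyme for full effect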
SENP8 conf-1: human SENP8 inhibition, confirmed; shares compounds with SENP7 inh; Recombinant SENP8, Z-RLRGG-aminoluciferin luminescence, 60 min; inhibition, % at 12.5 µM; 6,200 compounds, 40% hits; AID 488912;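 active = mean inhibition across replicates above about 50%, limit read from the data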
SENP6 conf: confirmation of human SENP6 protease inhibitors; shares compounds with SENP7 inh; recombinant SENP6, Z-RLRGG-aminoluciferin luminescence; inhibition, % at 12.5 µM; 6,200 compounds, 58% hits; AID 488915
SENP7 conf: confirmation of human SENP7 protease inhibitors; shares compounds with SENP7 inh; recombinant SENP7, Z-RLRGG-aminoluciferin luminescence, 40 min; inhibition, % at 12.5 µM; 6,200 compounds, 69% hits; AID 488917
Casp3 select: selectivity test for SENP inhibitors: human caspase-3 inhibition; shares compounds with SENP7 inh; purified caspase-3, Z-DEVD-aminoluciferin luminescence, 60 min; inhibition, % at 12.5 µM; 6,200 compounds, 60% hits; AID 488918;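 active = mean inhibition above about 50%, limit read from the data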;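 also: plate controls were enzyme with DMSO for no effect and wells without caspase-3 for full effect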
SENP luc ctr: luminescence interference (SENP counter-screen). 6,200 compounds, 39% hits. shares compounds with SENP7 inh. Pre-incubated SENP8/Z-RLRGG-aminoluciferin, luciferase luminescence interference. inhibition, % at 12.5 µM;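 active = mean inhibition above about 50% when retested at one dose, limit read from the data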;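 also: plate controls were DMSO wells with completed reaction for no effect and substrate without enzyme for full effect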
SENP8 conf-2: SENP8 (human) inhibition, single concentration confirmation | inhibition, % at 25 µM | purified SENP8, Nedd8-AMC/pro-Nedd8 cleavage fluorescence, 30 min | shares compounds with SENP8 block-1 | 1,400 compounds, 15% hits | AID 624319; in the data active = inhibition mostly above about 39%, no sharp cut-off; inactive = mostly below about 34%
* marks the source's active call; other numbers are inactive results; / = not tested or not shown. This is a sample that favours compounds with a hit; in the whole collection about 3% have one here.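 The calls were made as follows, unless noted: active = mean inhibition above about 50% in the one-dose retest (limit read from the data); inactive = the rest.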

SMILES	SENP8 block-1	C8 TRAIL sens	SENP8 block-2	PPC-1+TRAIL kill	SENP7 inh	SENP6 inh	SENP8 conf-1	SENP6 conf	SENP7 conf	Casp3 select	SENP luc ctr	SENP8 conf-2
O=C(N/N=C/c1ccc([N+](=O)[O-])s1)c1ccncc1	34	29	12	18	21	58*	7	44	10	6	-3	/
COc1ccc(CCNC(=O)C(F)(F)F)cc1S(N)(=O)=O	22	2	/	/	/	/	/	/	/	/	/	/
CCOc1ccc(OCC)c(NC(=O)CSCCc2ccccn2)c1	26	-4	2	6	9	82*	11	6	-3	-6	-6	/
CN(CC(=O)Nc1cccc(F)c1)CC(=O)Nc1ccccc1[N+](=O)[O-]	10	1	-2	24	-2	13	/	/	/	/	/	/
O=C(COC(=O)c1ccc([N+](=O)[O-])s1)NCCc1ccccc1	51*	-2	68*	/	26	62*	84*	86*	42	14	0	80*
CCOC(=O)c1nn(-c2ccc(C)c(C)c2)c(=O)c2c(N)scc12	60*	-4	3	-17	9	51*	-6	3	-5	7	0	49*
CC1=NN(c2ccc(Cl)cc2)C(=O)C1C(c1ccccc1O)c1c(C)[nH]n(-c2ccc(Cl)cc2)c1=O (centres undefined)	95*	4	34	14	92*	86*	-9	22	-2	3	4	38
CC1=CCC(COC(=O)Nc2ccccc2)CC1 (centres undefined)	6	29	80*	13	89*	82*	86*	90*	99*	75*	81*	/
O=C(Nc1ccc2c(c1)OCCO2)c1cccs1	28	46	46	29	72*	76*	51*	50*	85*	81*	68*	/
O=c1cc(-c2ccc(O)cc2)oc2cc(O)cc(O)c12	14	11	54*	/	29	70*	52*	51*	75*	40	62*	/
COc1ccccc1N1C(=O)Cc2ccccc2C1=O	90*	-8	19	/	40	69*	18	63*	31	15	-3	55*
Cc1cccc(NC(=O)c2onc3c2CCCC3)c1C	11	21	24	-4	25	49	/	/	/	/	/	/
CCOc1cc2sc(N3CCC(C(=O)NCCCN4CCCC4=O)CC3)nc2cc1Br	15	5	-7	/	11	-11	/	/	/	/	/	/
CC1=C(C(=O)N(C)C)CC(CC(=O)NC2CCCC2)C(=O)N1Cc1ccc(F)cc1 (centres undefined)	14	-1	/	/	/	/	/	/	/	/	/	/
O=C(OCc1ccccc1)/C(=C/c1cccc(Br)c1)NC(=O)c1ccco1	0	-15	1	/	-1	12	/	/	/	/	/	/
COc1cccc(NC(=O)CSc2nc3c(c(-c4ccco4)c2C#N)CCCC3)c1	-147	-5	7	18	1	-4	/	/	/	/	/	/
COc1ccc(/C=C(\C#N)C(=O)OCC(=O)NCc2ccc(Cl)cc2)cc1	/	/	-3	11	1	-17	/	/	/	/	/	/
O=C(/C=C/c1ccc2c(c1)OCO2)c1ccco1	-94	-5	-3	22	10	3	/	/	/	/	/	/
CCNC(=S)Nc1ccc(N2CCCCC2)cc1	7	5	-4	5	-4	-18	/	/	/	/	/	/
NC(=O)c1ccccc1NC(=O)c1ccc2c(c1)OCO2	-11	32	57*	/	70*	70*	-22	52*	88*	81*	39	/
Cc1c(C(=O)N2CCOCC2)cc(C(C)(C)C)n1-c1ccccc1	20	0	1	27	7	-9	/	/	/	/	/	/
CCCCCCOC(=O)c1ccc(N)cc1	15	-8	6	-7	10	11	/	/	/	/	/	/
CCOc1ccc(NC(=O)Nc2cccs2)cc1	27	51*	67*	46	73*	27	-18	72*	95*	85*	82*	/
COc1cc(NC(C)=O)ccc1NC(=O)c1cc2ccccc2o1	-17	9	5	/	6	-13	/	/	/	/	/	/
COc1ccccc1Oc1ccc(N/C=C/C(=O)c2ccco2)cc1	-197	33	55*	24	57*	85*	88*	89*	100*	81*	76*	/
SMILES	SENP8 block-1	C8 TRAIL sens	SENP8 block-2	PPC-1+TRAIL kill	SENP7 inh	SENP6 inh	SENP8 conf-1	SENP6 conf	SENP7 conf	Casp3 select	SENP luc ctr	SENP8 conf-2
COc1ccc(NC(=S)Nc2ccc3nsnc3c2)cc1	52*	-5	95*	18	89*	96*	3	90*	84*	22	32	71*
O=c1cc(-c2ccc(O)cc2)oc2ccc(O)cc12	-278	6	19	33	30	51*	12	20	61*	45	45	/
O=C1Cc2ccccc2C(=O)N1CCc1ccccc1	98*	-28	95*	10	87*	97*	86*	96*	86*	96*	12	88*
O=C(Cc1cccc(NC(=O)C2CCCN(C(=O)C3CC3)C2)c1)Nc1cccc(C(=O)N2CCOCC2)c1 (centres undefined)	2	-18	/	/	/	/	/	/	/	/	/	/
O=C(COC(=O)c1ccc([N+](=O)[O-])s1)NNC(=O)c1ccccc1	48*	5	75*	/	45	70*	5	88*	48	49	1	86*
N/C(=N\OC(=O)c1ccccc1[N+](=O)[O-])c1ccccn1	-2	26	42	/	61*	54*	65*	61*	-7	86*	66*	/
O=C(Cc1noc2ccccc12)Nc1ccc2ccccc2c1	10	9	-4	6	-9	-6	/	/	/	/	/	/
CC(NC(=O)COC(=O)c1ccc([N+](=O)[O-])s1)c1ccccc1 (centres undefined)	41*	9	62*	8	41	76*	23	46	3	-9	-7	81*

Screening data: PubChem BioAssay, Sanford-Burnham Center for Chemical Genomics
